Assay outcomes (PubChem)
Compounds with a hit are over-represented: about 10% of the library has one in this group of screens.
NS1 inh = influenza NS1 inhibition | Potency, µM (top dose mostly 46.1 µM) | 270,000 compounds, 0.4% hits | AID 2326; also: actives are rising curves; nearly all actives have a fitted effect of over 50% in size
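In this qHTS, NS1 from influenza A is expressed in budding yeast, where it slows growth. Cells are switched from glucose to 2% galactose medium (pH 6.0, -URA), treated with compound, and growth recovery is read at OD600.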
Pf growth 48h = inhibits P. falciparum growth in the first generation, 48 h. 310,000 compounds, 5.9% hits. P. falciparum luciferase growth in erythrocytes, 48 h. Potency, µM (doses to about 28.7 µM), actives largely listed as inhibitors; active = well fitted inhibition curve with a large enough effect; inconclusive = small, poorly fitted or top-dose-only effect, or another doubt; inactive = no such curve, though single readings can be large or run the other way
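Luminescence readout; reporter = integrated firefly luciferase in P. falciparum. RBC culture at 2% hematocrit, 0.1% parasitemia final, 37 C/5% CO2; decreased signal taken as growth inhibition.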
Pf growth 96h = P. falciparum growth inhibition at 96 hour, primary screen for plastid delayed-death inhibitors; Potency, µM (highest dose often 28.7 µM), actives largely listed as inhibitors; 320,000 compounds, 6.9% hits; P. falciparum luciferase reporter growth, 96 h; AID 504834; active = well fitted inhibition curve with a large enough effect; inconclusive = small, poorly fitted or top-dose-only effect, or another doubt; inactive = no such curve, though single readings can be large or run the other way
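Erythrocytes infected with luciferase-expressing P. falciparum were dispensed at 2% hematocrit and 0.05% parasitemia (final), then incubated with compounds 96 hours at 37 C in 5% CO2. Luminescence after detection reagent addition reported growth.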
SARS PLP yeast = inhibitors of SARS-CoV papain-like protease in yeast; Potency, µM (top dose mostly 32.9 µM), most hits filed as activators; S. cerevisiae expressing SARS-CoV PLpro, growth rescue; 330,000 compounds, 0.19% hits; also: nearly all actives have a fitted effect of over 55% in size
Each line names hits and unclear results; the compound was inactive in the other large screens. Unless noted, calls follow the shape of the full dose curve.

CCCNC(=O)c1csc(Nc2cccc3ccccc23)n1	Pf growth 48h 9.3µM, Pf growth 96h 6.6µM
CCNS(=O)(=O)c1ccc(CCC(=O)NCc2ccc3c(c2)OCO3)cc1	Pf growth 96h 0.41µM
CCN1CCN(C(=O)Nc2ccc(Cc3ccc(NC(=O)N4CCN(CC)CC4)cc3)cc2)CC1	Pf growth 48h inconclusive, Pf growth 96h 10µM
CC(NC(=O)c1ccccc1F)C(=O)O (stereo not drawn)	none
CCCCn1c(SCC(=O)NC2CCCC2)nc2ccccc2c1=O	Pf growth 48h inconclusive, Pf growth 96h inconclusive (no result: NS1 inh)
CS(=O)(=O)N1CCC(Oc2ccccc2C(=O)N2CCC[C@H]2CO)CC1	none
COC(=O)[C@]1(CC(C)C)N[C@H](c2ccc(-c3ccc(F)cc3)c(OC)c2)[C@@H]2C(=O)N(C)C(=O)[C@@H]21	Pf growth 48h 7.4µM, Pf growth 96h 1.9µM (no result: NS1 inh)
O=C(CSc1ccc([N+](=O)[O-])cn1)Nc1ccc2[nH]c(=O)[nH]c2c1	Pf growth 96h 4.7µM
CSc1nc(Cc2ccc(Cl)cc2)nc2ccccc12	none
CCc1nnc(NC(=O)CN2C(=O)N(C)C3(CCCCC3)C2=O)s1	Pf growth 48h inconclusive, Pf growth 96h inconclusive (no result: NS1 inh)
COc1ccc(-c2cc(-c3nnc(COC(=O)C4CC4)o3)c3ccccc3n2)cc1OC	Pf growth 48h inconclusive, Pf growth 96h inconclusive
COc1ccc(NC(=O)COC(=O)CCc2ccc(S(=O)(=O)N3CCOCC3)cc2)cc1OC	none (no result: NS1 inh, Pf growth 48h, Pf growth 96h)
CC(C)(C)NC(=O)c1nc2ccccc2s1	none
CCC1(c2ccc(Cl)cc2)NC(=O)N(CC(=O)N2CCN(C(=O)c3ccco3)CC2)C1=O (stereo not drawn)	none (no result: NS1 inh, Pf growth 48h, Pf growth 96h)
COc1ccc2nc(/C(C#N)=C\c3ccc(Oc4ccc([N+](=O)[O-])cn4)cc3)[nH]c2c1	NS1 inh inconclusive, Pf growth 48h 15µM, Pf growth 96h inconclusive
CCOC(=O)C1(CC2CC2)CCN(Cc2cn(C)c3ccccc23)CC1	Pf growth 48h inconclusive
O=C(NCc1ccco1)C(c1cccs1)N(C(=O)C1COc2ccccc2O1)c1cccc(O)c1 (stereo not drawn)	Pf growth 48h 10µM, Pf growth 96h inconclusive
CSc1nc(C)c2cc(C)oc2n1	Pf growth 96h 0.37µM
COc1ccc(N(CC(=O)NCCSCc2ccco2)S(=O)(=O)c2ccccc2)cc1	Pf growth 48h inconclusive
CN(C)S(=O)(=O)c1cccc(C(=O)Nc2ccc(S(=O)(=O)N3CCCC3)cc2)c1	Pf growth 48h 12µM, Pf growth 96h inconclusive
COc1ccc(-c2cc(-c3nnc(COC(=O)c4ccc(O)cc4)o3)c3ccccc3n2)cc1OC	Pf growth 48h 9.3µM, Pf growth 96h inconclusive
CSc1ccc(CN2CCC(Cc3ccccc3)CC2)cc1	none
CC1CCN(C(=O)CSc2nnc3c(n2)[nH]c2ccc(F)cc23)CC1	Pf growth 48h 1.7µM, Pf growth 96h inconclusive
COC(=O)c1ccc(COc2ccc(/C=C(\C#N)c3nc4ccccc4[nH]3)cc2OC)o1	Pf growth 48h 1.31µM, Pf growth 96h inconclusive
COc1ccc(C[C@@H]2CN3C(=NC[C@@H]3C)N2C[C@H](C)NC(=O)c2ccc(C)c(Br)c2)cc1	Pf growth 48h 8.3µM, Pf growth 96h 2.6µM
CCCCN(Cc1ccccc1)S(=O)(=O)c1cc(Br)cc2c1N(C(C)=O)C(C)C2 (stereo not drawn)	Pf growth 48h 12µM (no result: Pf growth 96h)
CSc1nc2c(c(=O)[nH]1)C(c1ccc(C(F)(F)F)cc1)CC(=O)N2 (stereo not drawn)	none
Cc1csc(SC(C)C(=O)Nc2ccccc2C)n1 (stereo not drawn)	none (no result: NS1 inh)
O=C(Cn1nc(-c2ccc(Cl)cc2)ccc1=O)NCc1ccc2c(c1)OCO2	none (no result: Pf growth 48h)
